According to PubChem BioAssay (EPA / NIEHS):
Activity calls are given as the source filed them. The calls were made as follows: active = hit-call score of the fitted dose curve at least 0.9, where 1 is the maximum; inactive = score below 0.9. Peptide text beside a SMILES is read from it.

assay: ATG_CMV_CIS: Attagene CIS-FACTORIAL HepG2 Assay for human CMV (Internal Marker) (AID 2282928); conditions: HepG2 CMV promoter reporter, transcription factor profiling; actives raise or lower the signal;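 also: endpoint acts as a background internal control marker rather than a target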
Outline: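 Endogenous transcription factor activity read in HepG2 via transfected cis-promoter reporter units. After 24 h dosing, reporter mRNA measured by RT-PCR/capillary electrophoresis; gain or loss of signal fit relative to DMSO.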

| Compound | outcome | AC50 |
| --- | --- | --- |
| O=S(=O)(O)c1ccc(N=Nc2c(O)ccc3ccccc23)cc1 | inactive |  |
| CC1(C)[C@@H]2CC[C@@]1(C)C(=O)C2 | inactive |  |
| Cc1ccc(C)c(OCCCC(C)(C)C(=O)O)c1 | inactive |  |
| COc1ccc(C(=O)/C(Br)=C\C(=O)O)cc1 |  | 36 µM (active) |
| C/C=C/C=C/CCCCCCCO | inactive |  |
| CCCCCCCCCCCC(C)=O |  | 124 µM (active) |
| CC(=O)OCC=C(C)C | inactive |  |
| CCCC=C(C=O)CC | inactive |  |
| CCc1cccc(C)c1N | inactive |  |
| CCCCCCCCCCCCC | inactive |  |
| COCC(=O)O | inactive |  |
| CCC1COC(=O)O1 (centres undefined) | inactive |  |
| CCCC1CCCC(=O)O1 (centres undefined) | inactive |  |
| C[Si](C)(C)N[Si](C)(C)C | inactive |  |
| CCCC(CC)c1ccccc1 (centres undefined) |  | 153 µM (active) |
| CC(=O)OC1CCCCC1 | inactive |  |
| CCCCCC(=O)OCC | inactive |  |
| CC1CC(=O)CC(C)(C)C1 (centres undefined) | inactive |  |
| CC(C)(C)NC(=O)[C@H]1CC[C@H]2[C@@H]3CC[C@H]4NC(=O)C=C[C@]4(C)[C@H]3CC[C@]12C | inactive |  |
| CCC1(C)C(=O)N(Cl)C(=O)N1Cl (centres undefined) | inactive |  |
| CC/C=C\CCOC(=O)c1ccccc1O | inactive |  |
| CN1CCN(C)CC1 | inactive |  |
| CC(C)OC(=O)c1ccccc1 | inactive |  |
| COC(=O)[C@H](Cc1ccccc1)NC(=O)[C@@H](N)CC(=O)O (H-Asp-Phe-OMe) | inactive |  |
| C=CCCCCCCCCC=O | inactive |  |
| c1ccc(-c2nc3ccccc3[nH]2)cc1 | inactive |  |
| CC(=O)/C=C/C1C(C)=CCCC1(C)C (centres undefined) | inactive |  |
| C=C(C)C1CC=C(C)CC1 (centres undefined) | inactive |  |
| CCCCCCCCC(CO)CCCCCC (centres undefined) |  | 8.41 µM (active) |
